Assay results from PubChem BioAssay (NCI).
Values joined by “and” are separate entries in the source; they are usually repeats but may differ in a detail not shown here. Identical values can stand only once. The panel holds about 83,000 compounds, 20% with a hit somewhere; the sample as a whole holds those more often.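 Compound tested at a single concentration for 48 hours in 96-well plates; a percent growth value below 10 was scored as active.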 Active and inactive are the calls of the source.

Key:
Assay in all cases: NCI-60 one-dose screen, 48 h (100 = growth as untreated, 0 = no growth, -100 = all killed)
Settings in all cases: 10 µM unless noted
SK-MEL-2 melanoma = system: SK-MEL-2 melanoma
EKVX NSCLC = system: EKVX NSCLC
SN12C renal = system: SN12C renal
UO-31 renal = system: UO-31 renal
TK-10 renal = system: TK-10 renal
CAKI-1 renal = system: CAKI-1 renal
A498 renal = system: A498 renal
MOLT-4 leukemia = system: MOLT-4 leukemia
CCRF-CEM leukemia = system: CCRF-CEM leukemia

Measured: growth

CCN(CC)c1ccc(/C=N/NC(=O)c2ccc(NS(C)(=O)=O)cc2)cc1
inactive: SK-MEL-2 melanoma 40.1% | EKVX NSCLC 22.4% | SN12C renal 37.5% | UO-31 renal 15.7% | TK-10 renal 48.3% | CAKI-1 renal 25.2% | A498 renal 40.1%

CCc1nnc(NC(=O)c2cc(-c3ccc(Cl)cc3Cl)oc2C)s1
inactive: SK-MEL-2 melanoma 108% | EKVX NSCLC 99.4% | SN12C renal 83.7% | UO-31 renal 85.1% | TK-10 renal 114% | CAKI-1 renal 80.9% | A498 renal 97.4% | MOLT-4 leukemia 99.3%

CCOC(=O)c1ccc(NC2=C(Cl)C(=O)c3nc(C)ccc3C2=O)cc1
inactive: SK-MEL-2 melanoma 78.2% | EKVX NSCLC 68.4% | SN12C renal 75.8% | TK-10 renal 99.4% | CAKI-1 renal 75.4% | A498 renal 68.3% | MOLT-4 leukemia 16.3%
active: UO-31 renal 2.37% | CCRF-CEM leukemia 6.88%

CC1=C(C)C(=O)C(Nc2cccc(C(F)(F)F)c2)=C(Br)C1=O
active: CCRF-CEM leukemia -0.578% | MOLT-4 leukemia -6.02%
inactive: SK-MEL-2 melanoma 104% | EKVX NSCLC 72.9% | SN12C renal 97.1% | UO-31 renal 79.1% | TK-10 renal 157% | CAKI-1 renal 94.3% | A498 renal 86.4%

CS(=O)(=O)c1nccc(-c2c(-c3cccc(OCc4ccc(Cl)c(C(F)(F)F)c4)c3)nc3sccn23)n1
active: UO-31 renal 0.98% | MOLT-4 leukemia 9.69%
inactive: SK-MEL-2 melanoma 107% | EKVX NSCLC 78.9% | SN12C renal 74.7% | TK-10 renal 112% | CAKI-1 renal 73.7% | A498 renal 98.3% | CCRF-CEM leukemia 13.2%

O=C(CCCCCCN1CC(=O)N2[C@@H](c3cccs3)c3[nH]c4ccccc4c3C[C@H]2C1=O)NO
inactive: SK-MEL-2 melanoma 77.8% | EKVX NSCLC 92.2% | SN12C renal 93.8% | UO-31 renal 82.7% | TK-10 renal 85.5% | CAKI-1 renal 88.5% | A498 renal 87.3% | CCRF-CEM leukemia 24.2% | MOLT-4 leukemia 19.3%

CC(=O)N(O)CCCCCNC(=O)CCC(=O)N(O)CCCCCNC(=O)CCC(=O)N(O)CCCCCN(CCCCCCCCCC[P+](c1ccccc1)(c1ccccc1)c1ccccc1)CCCCCCCCCC[P+](c1ccccc1)(c1ccccc1)c1ccccc1
active: SK-MEL-2 melanoma -46.7% | EKVX NSCLC 5.96% | SN12C renal 1.45% | A498 renal -3.27% | CCRF-CEM leukemia 5.87% | MOLT-4 leukemia 8.41%
inactive: UO-31 renal 52.3% | TK-10 renal 26.5% | CAKI-1 renal 29.3%

Brc1cc(-c2cc(-c3ccc4c(c3)OCCO4)[nH]n2)cs1
inactive: SK-MEL-2 melanoma 62.7% | EKVX NSCLC 62.4% | SN12C renal 65% | UO-31 renal 54.6% | TK-10 renal 138% | CAKI-1 renal 33.8% | A498 renal 48.6% | CCRF-CEM leukemia 23.4% | MOLT-4 leukemia 27.8%

C/C(=N\NC(N)=S)c1nnn(-c2ccc([N+](=O)[O-])cc2)c1C
inactive: SK-MEL-2 melanoma 110% | EKVX NSCLC 62.4% | SN12C renal 94.5% | UO-31 renal 70.5% | TK-10 renal 98.7% | CAKI-1 renal 90.8% | A498 renal 94% | CCRF-CEM leukemia 101% | MOLT-4 leukemia 105%

CC(Nc1ncnc2ccc(-c3cnc4cnccn34)cc12)c1ccccc1 (configuration not stated)
inactive: SK-MEL-2 melanoma 64% | EKVX NSCLC 30.4% | SN12C renal 51.9% | UO-31 renal 15.7% | TK-10 renal 20.9% | CAKI-1 renal 27.6% | A498 renal 65.3% | MOLT-4 leukemia 37.5%

CCCCCCCCCC(=O)NC(C)(C)C(=O)N1CCC[C@H]1C(=O)N[C@@H](CC(C)C)C(=O)N[C@@](C)(CC)C(=O)N[C@@H](CCC(N)=O)C(=O)N[C@H](CCC(N)=O)C(=O)NC(C)(C)C(=O)NC(C)(C)C(=O)N[C@@H](CCC(N)=O)C(=O)N[C@H](CC(C)C)C(=O)N[C@H](CO)CC(C)C
-70.9% (active) and 14.9% (inactive): TK-10 renal
active: SK-MEL-2 melanoma -86.8% and -74.3% | EKVX NSCLC -87.8% and -64.6% | SN12C renal -86.4% and -84.1% | CAKI-1 renal -67.5% and 5.79% | A498 renal -91.3% and -31.5% | CCRF-CEM leukemia -72% and -39.7% | MOLT-4 leukemia -81.5% and -26.1%
-94% (active) and 26.4% (inactive): UO-31 renal

CC1=Cc2ccccc2OC12C=Cc1ccccc1O2 (configuration not stated)
inactive: SK-MEL-2 melanoma 115% | EKVX NSCLC 82.2% | SN12C renal 102% | UO-31 renal 69% | TK-10 renal 180% | CAKI-1 renal 78.5% | A498 renal 117% | CCRF-CEM leukemia 105% | MOLT-4 leukemia 99.9%

CNC(=O)c1cc(Oc2ccc3c(c2)sc2nc(-c4ccc(N(C)C)cc4)cn23)ccn1
inactive: SK-MEL-2 melanoma 59.7% | EKVX NSCLC 53.8% | SN12C renal 43% | UO-31 renal 33% | TK-10 renal 77.2% | CAKI-1 renal 32.3% | MOLT-4 leukemia 15.1%
active: A498 renal 7.34% | CCRF-CEM leukemia 9.49%

CCNCCOc1ccc(/C(=C(/CC)c2ccc(Cl)cc2)c2ccc(OCCCN(C)C)cc2)cc1
active: SK-MEL-2 melanoma -84% | EKVX NSCLC -84.4% | SN12C renal -85.6% | UO-31 renal -95.6% | TK-10 renal -89.8% | CAKI-1 renal -75.1% | A498 renal -86.3% | CCRF-CEM leukemia -37.5% | MOLT-4 leukemia -62.6%
